Screens from PubChem.
Compounds with a hit are over-represented: about 6.8% of the library has one in this group of screens.
PTAP TSG101 blk = blocks PTAP/TSG101 interaction to inhibit HIV-1 budding | Fluorescence polarization, FITC-PTAP peptide / Tsg101 binding | Potency, µM (top dose mostly 115 µM), for the others: at the top dose activity change, negative = inhibition, most hits filed as inhibitors | 340,000 tested, under 10 active | AID 493005; active means well fitted inhibition curve with a large enough effect in the main read-out, with a control signal flat, not every such curve was filed as active; inconclusive means small, poorly fitted or top-dose-only effect, or effect the other way, or a change in a side signal; inactive means no such curve, though single readings can be large or run the other way; further: % of control where 0% means no effect
Target sequence (Q99816 whole entry, looked up): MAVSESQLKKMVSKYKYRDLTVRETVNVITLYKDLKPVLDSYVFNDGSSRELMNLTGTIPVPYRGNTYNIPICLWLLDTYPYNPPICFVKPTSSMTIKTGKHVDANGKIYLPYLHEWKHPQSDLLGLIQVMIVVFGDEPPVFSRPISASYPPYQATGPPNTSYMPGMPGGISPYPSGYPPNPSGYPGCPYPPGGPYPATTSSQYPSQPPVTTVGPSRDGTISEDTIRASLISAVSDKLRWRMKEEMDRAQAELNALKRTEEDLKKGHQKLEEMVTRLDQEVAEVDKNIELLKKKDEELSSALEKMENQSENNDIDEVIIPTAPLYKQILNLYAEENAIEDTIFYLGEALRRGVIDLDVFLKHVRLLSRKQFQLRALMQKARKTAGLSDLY
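FP read-out: FITC-PTAP peptide, 50 nM final, binding Tsg101 binding domain, 10 uM final; 20 min, r.t.; 10 mM HEPES pH 7.5, 0.15 M NaCl, 0.01% Tween 20, 3 mM EDTA, 0.1 mM TCEP.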
KB-V1 MDR tox = KB-V1 MDR subline cytotoxicity. actives 3.4% (n = 400,000). KB-V1 MDR cells viability, CellTiter-Glo, 72 h. Potency, µM (titrated, usually from 46.1 µM), most hits filed as cytotoxic. AID 1347076; further: on the % scale 0 is the no-effect control and ±100 the full control effect; nearly all actives have a fitted effect of over 60% in size
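In this primary screen, KB-V1 cells overexpressing P-gp are incubated with library compounds (lowest to highest concentration) for 72 h at 37 degrees C before a luminescent ATP viability read.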
MCF10A rereplic = DNA re-replication induction in MCF 10a cells; MCF 10A DNA re-replication, Hoechst nuclear intensity, 48 h; Potency, µM (series often up to 46.1 µM), without a hit: at the top dose activity, positive = re-replication, most hits filed as activators; actives 2.9% (n = 350,000); further: % of control where 0% means no effect; nearly all actives have a fitted effect of over 50% in size
SW480 rerep = induces DNA re-replication in SW480 colon adenocarcinoma cells; actives 1.8% (n = 340,000); Potency, µM (highest dose often 46.1 µM), without a hit: at the top dose re-replication activation, most hits filed as activators; SW480 DNA re-replication, Hoechst DNA content imaging, 48 h; AID 624297; further: % of control where 0% means no effect; nearly all actives have a fitted effect of over 55% in size
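Hoechst fluorescence of nuclei (405 nm excitation, 500-530 nm emission) measured by plate-scanning imager after 48 hr compound exposure at 37 C; re-replication scored as increased number of nuclei with elevated intensity.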
PINK1 expr mod = changes PINK1 expression; AID 624263; actives 0.2% (n = 410,000); Potency, µM (series often up to 76.6 µM), for the others: at the top dose activation (PINK1 increase), most hits filed as activators; PINK1 immunofluorescence, high-content cytometry, 24 h; active means well fitted activation curve with a large enough effect; inconclusive means small, poorly fitted or top-dose-only effect; cell line not stated here; further: % of control where 0% means no effect; nearly all actives have a fitted effect of over 65% in size
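Compound titrations (5 concentrations, 24 h) on a stable cell line; DMSO and CCCP controls. Endpoint: fixed-cell PINK1 immunofluorescence with mitochondrial, cell and nuclear markers, scanned by microplate cytometer.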
KB-3-1 tox = kills parental KB-3-1 adenocarcinoma cells; Potency, µM (titrated, usually from 46.1 µM), most hits filed as cytotoxic; actives 1.4% (n = 400,000); KB-3-1 viability, CellTiter-Glo ATP luminescence, 72 h; AID 1347075; further: on the % scale 0 is the no-effect control and ±100 the full control effect; nearly all actives have a fitted effect of over 60% in size
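Parental KB-3-1 viability, qHTS format: 72 h compound exposure, 37 °C; CellTiter-Glo; media-only wells and DMSO plates as controls; concentration-effect fits on corrected data.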
* = called active by the depositor; [ ] = another dose, or the depositor's remark. Unless noted, the call rests on the fitted dose curve; in most records, active means well fitted curve in the direction sought with a large enough effect; inconclusive means small, poorly fitted or top-dose-only effect, or another doubt; inactive means no such curve, though single readings can be large; an effect the other way counts as inactive or inconclusive. Potency means the concentration at half of the fitted maximal effect.

Results for Cc1cc(NC(=O)CSc2nnc3c(C)cc4c(C)ccc(C)c4n23)no1 ?
PTAP TSG101 blk: -8.4%; KB-V1 MDR tox: 3.26µM*; MCF10A rereplic: 20.6µM*; SW480 rerep: 20.6µM*; PINK1 expr mod: inconclusive; KB-3-1 tox: inactive

How did CCC(C)(C)n1nnnc1C(C(C)C)N(Cc1cccnc1)Cc1ccco1 (stereo not given) do in these assays?
PTAP TSG101 blk: -2.7%; KB-V1 MDR tox: inactive; MCF10A rereplic: 10.6%; SW480 rerep: -37.5%; PINK1 expr mod: 0.7%; KB-3-1 tox: inactive

Results for O=C(COc1ccc(Cl)cc1Cl)N/N=C/CCc1ccccc1 ?
PTAP TSG101 blk: -7.1%; KB-V1 MDR tox: inactive; MCF10A rereplic: -8.3%; SW480 rerep: -1.6%; PINK1 expr mod: 1.1%[38.3 µM]; KB-3-1 tox: inactive

What do the screens show for `Cc1nn(-c2ccccc2)c(N2CCCC2)c1/C=N/NC(=O)c1cc(-c2cccnc2)nc2ccccc12`?
PTAP TSG101 blk: -4.4%; KB-V1 MDR tox: inconclusive; MCF10A rereplic: 13µM*; SW480 rerep: inconclusive; PINK1 expr mod: -1.0%; KB-3-1 tox: inconclusive

Results for O=S(=O)(Nc1nc2ccccc2nc1N1CCc2ccccc2C1)c1ccc(Cl)cc1 ?
PTAP TSG101 blk: -3.4%; KB-V1 MDR tox: 14.6µM*; MCF10A rereplic: 5.6%; SW480 rerep: inconclusive; PINK1 expr mod: 15.8µM*; KB-3-1 tox: 14.6µM*

How did O=c1c2sccc2n(Cc2cc(=O)n3cc(Cl)ccc3n2)c(=O)n1-c1ccccc1 do in these assays?
PINK1 expr mod: 1.3%

Results for COc1cccc(CNc2nc3cc(-c4ccccc4C)sc3c(=O)n2C)c1OC ?
KB-V1 MDR tox: inactive; PINK1 expr mod: 3.5%; KB-3-1 tox: inconclusive

Results for COCCCn1c(=N)c(C(=O)NC2CCCC2)cc2c(=O)n3ccccc3nc21 ?
KB-V1 MDR tox: inactive; PINK1 expr mod: 1.7%; KB-3-1 tox: inactive

Results for CCOC(=O)c1ccccc1NC(=O)C1CCCO1 (stereo not given) ?
PTAP TSG101 blk: -9.0%; KB-V1 MDR tox: inactive; MCF10A rereplic: -5.6%; SW480 rerep: -54.4%; PINK1 expr mod: 1.2%; KB-3-1 tox: inactive

Results for COc1ccc(CN2CCc3cc(OC)c(OC)cc3C2)cc1O ?
PTAP TSG101 blk: -4.3%; KB-V1 MDR tox: 16.4µM*; MCF10A rereplic: inconclusive; SW480 rerep: 5.0%; PINK1 expr mod: 6.5%; KB-3-1 tox: inconclusive

What do the screens show for `CS(=O)(=O)Nc1ccc(C2=NN(C(=O)c3ccco3)C(c3ccccc3)C2)cc1` (stereo not given)?
PTAP TSG101 blk: -4.8%; KB-V1 MDR tox: 16.4µM*; MCF10A rereplic: -42.0%; SW480 rerep: -81.8%; PINK1 expr mod: 2.1%; KB-3-1 tox: inactive

Results for Cc1nc(CSc2nnc(Nc3cccc(C)c3C)s2)cs1 ?
PTAP TSG101 blk: -0.5%; KB-V1 MDR tox: 18.4µM*; MCF10A rereplic: 16.7%; SW480 rerep: 13.1%; PINK1 expr mod: 2.3%; KB-3-1 tox: inactive

What do the screens show for `COc1cc2c(cc1OC)CN(Cc1ccc(F)cc1)CC2`?
PTAP TSG101 blk: inconclusive; KB-V1 MDR tox: inactive; MCF10A rereplic: -21.8%; SW480 rerep: inconclusive; PINK1 expr mod: -0.7%; KB-3-1 tox: inactive

What do the screens show for `N#Cc1cc2cc(Cl)ccc2[nH]c1=O`?
KB-V1 MDR tox: inactive; PINK1 expr mod: -0.7%; KB-3-1 tox: 4.61µM*

How did O=C(Nc1sc2c(c1C(=O)NCC1CCCO1)CCC2)c1cc(=O)c2cc(Cl)ccc2o1 (stereo not given) do in these assays?
KB-V1 MDR tox: inactive; PINK1 expr mod: 6.1%; KB-3-1 tox: inactive

How did COc1ccc(/C=C/C(=O)NCCc2ccc(OC)c(OC)c2)cc1 do in these assays?
PTAP TSG101 blk: -3.4%; KB-V1 MDR tox: inactive; MCF10A rereplic: 1.2%; SW480 rerep: 1.5%; PINK1 expr mod: -0.9%; KB-3-1 tox: inactive

Results for CC(C)N(C(=S)Nc1cccc(C(F)(F)F)c1)C(C)c1ccccn1 (stereo not given) ?
PTAP TSG101 blk: 0.7%; KB-V1 MDR tox: inactive; MCF10A rereplic: 20.4%; SW480 rerep: -4.4%; PINK1 expr mod: 31.6µM*; KB-3-1 tox: inactive

What do the screens show for `CCOc1ccc(OCC)c(NC(=O)CN2CCN(c3cccc(C)c3)C(C)C2)c1` (stereo not given)?
PTAP TSG101 blk: -0.5%; KB-V1 MDR tox: inconclusive; MCF10A rereplic: 14.6µM*; SW480 rerep: inconclusive; PINK1 expr mod: -0.7%; KB-3-1 tox: inconclusive

What do the screens show for `O=c1oc2cc(O)ccc2cc1-c1nc2c(s1)CCc1ccccc1-2`?
PTAP TSG101 blk: inconclusive; KB-V1 MDR tox: inactive; MCF10A rereplic: inconclusive; SW480 rerep: 3.66µM*; PINK1 expr mod: 1.3%; KB-3-1 tox: inactive

What do the screens show for `CCc1nn2c(=O)cc(COC(=O)Cc3ccccc3)nc2s1`?
KB-V1 MDR tox: inactive; PINK1 expr mod: -0.3%; KB-3-1 tox: inactive

Results for C=C1CC[C@H](O)C/C1=C/C=C1\CCC[C@]2(C)[C@@H]([C@H](C)CCCC(C)(C)O)CC[C@@H]12 ?
MCF10A rereplic: 10.6µM*; SW480 rerep: 8.6%

How did CCOc1ccc(NC(=O)Cn2c(=O)n(Cc3ccc4c(c3)OCO4)c(=O)c3ccc(C(=O)NC4CCCCC4)cc32)cc1 do in these assays?
KB-V1 MDR tox: inconclusive; PINK1 expr mod: -4.2%; KB-3-1 tox: inactive

Results for COc1ccc(/C=c2\s/c(=C/C(=O)c3ccc(C)cc3)[nH]c2=O)c(OC)c1 ?
PTAP TSG101 blk: inconclusive; KB-V1 MDR tox: inactive; MCF10A rereplic: 4.11µM*; SW480 rerep: inconclusive; PINK1 expr mod: inconclusive; KB-3-1 tox: inactive

What do the screens show for `O=C(CSc1nc2ccccc2c(=O)n1NC(=O)Cc1ccccc1)NCc1ccccc1`?
PTAP TSG101 blk: -3.2%; KB-V1 MDR tox: inactive; MCF10A rereplic: -3.2%; SW480 rerep: 0.8%; PINK1 expr mod: 3.6%; KB-3-1 tox: inactive

What do the screens show for `O=C(Nc1ccc(S(=O)(=O)N2CCOCC2)cc1)c1ccc(CN2CCc3ccccc3C2)cc1`?
PTAP TSG101 blk: -2.6%; KB-V1 MDR tox: 2.91µM*; MCF10A rereplic: inconclusive; SW480 rerep: 4.9%[9.22 µM]; PINK1 expr mod: 1.9%; KB-3-1 tox: inconclusive

Results for COc1ccccc1NC(=O)C12CC3CC(C1)CC(c1ccc(C)cc1)(C3)C2 ?
PTAP TSG101 blk: -1.0%; KB-V1 MDR tox: 16.4µM*; MCF10A rereplic: 7.1%; SW480 rerep: 13.6%; PINK1 expr mod: inconclusive; KB-3-1 tox: inactive

How did Cc1ccc(-n2ncc3c(=O)n(CC(=O)N4CCN(c5ccccc5F)CC4)cnc32)cc1C do in these assays?
PTAP TSG101 blk: -0.6%; KB-V1 MDR tox: inactive; MCF10A rereplic: inconclusive; SW480 rerep: 2.7%; PINK1 expr mod: 1.3%; KB-3-1 tox: inactive
